From PubChem
GIRK2 activ = opens human GIRK2 potassium channels; P48051; HEK293-GIRK2 thallium flux, Thallos fluorescence, MPD; calls only for hits at 25 µM; 63,000 tested, 0.05% active; AID 1259325; call rule not given here
Target sequence (P48051 whole entry, looked up): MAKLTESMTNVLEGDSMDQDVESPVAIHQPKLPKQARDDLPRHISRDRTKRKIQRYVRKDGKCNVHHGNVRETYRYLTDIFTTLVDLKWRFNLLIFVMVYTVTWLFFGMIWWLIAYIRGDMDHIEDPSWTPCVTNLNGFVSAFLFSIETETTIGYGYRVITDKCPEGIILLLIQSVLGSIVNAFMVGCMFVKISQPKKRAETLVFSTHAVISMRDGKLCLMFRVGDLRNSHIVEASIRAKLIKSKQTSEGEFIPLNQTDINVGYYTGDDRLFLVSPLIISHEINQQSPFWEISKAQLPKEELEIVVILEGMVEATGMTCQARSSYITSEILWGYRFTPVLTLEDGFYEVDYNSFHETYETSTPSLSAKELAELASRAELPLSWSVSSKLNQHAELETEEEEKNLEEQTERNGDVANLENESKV
* = called active by the depositor; i = inactive; + = active, no number. Only a selection was taken, and hits are over-represented in it overall.

SMILES	GIRK2 activ
CSc1cccc(NC(=O)C(=O)NCC2(c3ccccc3)CCOCC2)c1	i
COC(=O)c1ccc(NC(=O)CN2CCN(c3cccc(Cl)c3)C2=O)cc1	i
CCOc1ccccc1NC(=O)CN1CCc2nc(NC(=O)c3ccccn3)sc2C1	i
N#Cc1ccc(Cl)cc1NC(=O)C(=O)NCC(c1cccs1)N1CCOCC1 (centres undefined)	i
O=C(Cn1ccc2ccccc21)Nc1cc(N2CCN(Cc3ccccc3)CC2)ncn1	i
COc1ccccc1-n1nnc(C(=O)NCC2COCCO2)c1-c1ccccn1 (centres undefined)	i
O=C(NCc1ccc(F)c(Cl)c1)C1CCN(c2cc(Oc3ccccc3)ncn2)CC1	i
C#CCOCC1CCN(C(=O)Nc2ccccc2)CC1	i
COc1ccc(NC(=O)C2=Cc3ccccc3OC=C2)c(OC)c1	i
O=C(O)c1cnc(SCc2ccccc2)[nH]c1=O	i
Cc1[nH]ncc1CNC(=O)c1nnn(-c2ccccc2Cl)c1-c1ccccn1	i
COc1ccccc1NC(=O)N1CCC(CNC(=O)c2cc(-c3ccc(F)cc3)nn2C)CC1	i
COC(=O)N1CCc2ccc(Br)cc2C1C(=O)Nc1ccc(SC)cc1 (centres undefined)	i
COc1ccc(NC(=O)CSc2nccc(N3CCN(c4ccc(F)cc4)CC3)n2)cc1OC	i
Cc1ccc(OCC(=O)Nc2ccc(S(=O)(=O)N3CCC(C)CC3)cc2)cc1	i
O=C(CSc1nc(-c2ccccc2)[nH]c1-c1ccc(F)cc1)NCC1CCCO1 (centres undefined)	+
O=c1c2ccccc2n(Cc2nc(-c3cccc(Br)c3)no2)c(=O)n1Cc1ccco1	i
COc1ccccc1-n1nncc1CN1CCN(Cc2cccc(Cl)c2)CC1	i
COCCc1nnc(NC(=O)c2cccc(C#N)c2)o1	i
Cc1ccc(CNC(=O)c2cccc(-n3ccnc3SCC(=O)Nc3ccc(C#N)cc3)c2)o1	i
O=C(CCn1cnc2ccccc2c1=O)N1CCC(Oc2ccc(C(F)(F)F)cn2)CC1	i
COc1ccc(S(=O)(=O)N2CCC(c3nc(-c4ccccc4Br)no3)CC2)cc1	i
CCn1cc(/C=c2/sc3n(c2=O)C(c2ccccc2)C(C(=O)Nc2ccccc2C)=C(C)N=3)c(C)n1 (centres undefined)	i
COc1ccc(S(=O)(=O)c2c(C)cc(C)n(CC(=O)NCc3ccc(C)cc3)c2=O)cc1OC	i
CCOC(=O)CN1CCN(c2nc3c(c(=O)[nH]c(=O)n3C)n2CCCc2ccccc2)CC1	i
SMILES	GIRK2 activ
CCOC(=O)c1cn[nH]c1S(=O)(=O)N1CCN(c2ccc(C(C)=O)cc2)CC1	i
COc1cc(/C=N\Nc2ncnc3[nH]ncc23)ccc1O	i
COc1ncccc1C(=O)N1CC(c2nc(-c3cccc(C(F)(F)F)c3)no2)C1	i
CC12CC3CC(C1)CC(CC(=O)NNC(N)=O)(C3)C2	i
COc1ccc2c(c1)CCN(C(=O)CN1CCN(c3cccc(Cl)c3)C1=O)C2	i
CCOC(=O)C1=C(C)N=c2s/c(=C/c3cn(C)nc3C)c(=O)n2C1c1ccc(OC)cc1 (centres undefined)	i
CSc1cccc(NC(=O)COc2cc(C)nc(-c3ccc(C)cc3)n2)c1	i
Cn1cnnc1SCCNC(=O)Cc1csc(Nc2ncccn2)n1	i
COc1cccc(C(=O)N2CCC(CSc3nc(C)cs3)CC2)c1OC	i
Cc1nc(Nc2ccc(NC(=O)C3CCC(=O)N3)cc2)cc(-n2cccn2)n1 (centres undefined)	i
Fc1ccc(-c2n[nH]c(=S)s2)cc1	+
COc1ccc(Cn2c(SCc3nc(-c4cccs4)no3)nc3ccccc3c2=O)cc1	i
CCOC(=O)c1ccc(-n2c(C)cn3c4c(=O)[nH]c(=O)n(C)c4nc23)cc1	i
C=CCNc1nn(CC(=O)Nc2ccc(C)cc2)c(N)c1-c1nc(-c2ccc(Cl)cc2)no1	i
O=C(NCCc1ccccc1)N1CCCSCC1CN1CCCC1 (centres undefined)	i
COc1ccc(C)c2sc(N(CCN3CCOCC3)C(=O)c3cc(C)oc3C)nc12	i
Cc1ccccc1-n1nnc(C(=O)NCc2ccc(Br)cc2)c1-c1ccncc1	i
CCOC(=O)c1ccc2nc(C)cc(NC(=O)c3ccccc3)c2c1	i
O=C(CCS(=O)(=O)c1ccccc1)N1CCC2(CC1)OCCCO2	i
CCn1cc(C(=O)Nc2cccc3ccc(OC)nc23)c(=O)c2ccc(C)nc21	i
Cc1ccccc1-n1nnc(C(=O)Nc2cccc(C(C)C)c2)c1-c1ccncc1	+
CC1C(=O)N2CCCc3cc(NC(=O)C(=O)NCC4(O)CCOc5ccccc54)cc1c32 (centres undefined)	i
CC(=O)Nc1nc(N2CCC(C(=O)NCc3cccs3)CC2)sc1C(=O)N1CCCC1	i
CCOc1ccccc1NC(=O)c1nc(SC)ncc1Cl	i
O=C(CN1CCN(CC(O)C2CC2)CC1)Nc1nccs1 (centres undefined)	i
SMILES	GIRK2 activ
COCCc1nnc(NC(=O)C(C)Oc2ccccc2)o1 (centres undefined)	i
O=C(Nc1onc2c1CCCC2)c1cc2n(n1)CCCO2	i
Cc1csc(NC(=O)c2nnn(-c3ccccc3Cl)c2-c2ccccn2)n1	+
COc1ccc(NC(=O)c2nnn(-c3ccccc3C)c2-c2ccncc2)c(C)c1	+
COc1ccc(-c2coc3c4c(ccc3c2=O)OCN(Cc2ccco2)C4)cc1	i
CC(C)CC[C@@]1(O)c2cc3c(O)cccc3cc2C(=O)[C@H](C)[C@]1(O)C(=O)O	i
COc1ccc(NC(=O)c2nn(-c3cccc(F)c3)c(OC)cc2=O)cc1Cl	i
O=C(NCc1ccc(F)c(Cl)c1)c1nnn(-c2ccccc2)c1-c1ccccn1	i
Cc1ccccc1-n1nnc(C(=O)Nc2nccs2)c1-c1ccncc1	i
O=S(=O)(NCCOc1ccccc1)c1ccc2c(c1)OCCO2	i
COc1ccc(-c2nc(SCC(=O)NCC3CCCO3)c(-c3ccc(C)cc3)[nH]2)cc1OC (centres undefined)	i
O=C(Nc1cc2ccccc2oc1=O)c1cnn2c1OCCC2	i
Cc1noc(-c2ccc(N3CCCC(C(=O)Nc4ccc(C(N)=O)cc4)C3)nc2)n1 (centres undefined)	i
O=C(Nc1cccc(Cl)c1F)c1nnn(-c2ccccc2)c1-c1ccccn1	+
O=C(NCC#CCOc1cccc(C(F)(F)F)c1)c1ccc(=O)[nH]n1	i
CCCCNC(=O)c1ccc(-n2ccnc2SCC(=O)Nc2cccc(C)c2)cc1	i
COc1ccccc1NC(=O)NCc1sc(-c2ccccc2F)nc1C	i
COc1cccc(OC)c1C(=O)NCC(O)C1CCCCC1 (centres undefined)	i
O=C(NCCc1nc(C2CC2)cc(C(F)(F)F)n1)c1c(F)cccc1Cl	i
COc1ccc(-c2csc3c(=O)n(CC(=O)Nc4ccc(F)cc4Cl)cnc23)cc1	i
O=[N+]([O-])c1cccc(NS(=O)(=O)c2ccc3ccccc3c2)c1	i
CCCn1c(=O)c2c(nc3n(-c4cc(OC)ccc4OC)c(-c4ccccc4)cn23)n(C)c1=O	i
CCN(CC)c1ccc(-c2noc(CN3CCCCC3C)n2)cn1 (centres undefined)	+
